Bioassay records as filed in PubChem BioAssay.
Pf apPOL block = Pf-apPOL DNA polymerase inhibition | Recombinant Pf-apPOL, molecular beacon fluorescence, 1.5 h | inhibition, % at 10 µM | 210,000 tested, 0.25% active | AID 1794808
mHTT-CaM PPI inh = mHTT-calmodulin interaction abrogation. P42858. 190,000 tested, 3.6% active. AlphaScreen His-mHTT/GST-CaM binding, luminescence. inhibition, % at 15 µM;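 also: 0% = both proteins with DMSO and 100% = one protein alone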
* hit, by the source's call; . = no result given. The full list was thinned out, with hits kept by preference. Rule as the data show it: active = inhibition above about 50%; inactive = the rest.

SMILES | Pf apPOL block | mHTT-CaM PPI inh
O=C(CN1C(=O)CSc2ccccc21)NCc1ccccn1 | -20 | 24
CCCC1c2ccc(C)n2CCN1C(=O)Nc1ccc(F)c(Cl)c1 (centres undefined) | 2 | 90*
COc1ccc2c(c1)NC1(CCN(C(=O)COc3ccc(F)cc3)CC1)c1cccn1-2 | 1 | 96*
COc1ccc(CCN2CC(C(=O)NCc3ccccc3F)CC2=O)cc1OC (centres undefined) | -5 | 3
N#C/C(=C\c1ccc2c(c1)OCO2)C(=O)Nc1ccc(Cl)c([N+](=O)[O-])c1 | -4 | 4
COc1cc(C2CC(=O)Oc3cc(O)ccc32)cc(OC)c1OC (centres undefined) | -5 | 3
COc1cccc(CNC(=O)C2(C)CCCN(C(=O)c3ccccc3F)C2)c1 (centres undefined) | -2 | -6
O=C(NCc1cc(-c2ccccc2F)on1)c1ccc2nsnc2c1 | -5 | -3
Cc1nc(NC(=O)C2CCCN(c3ccc(-n4cccn4)nn3)C2)sc1C (centres undefined) | -8 | 94*
O=[N+]([O-])c1ccc2nc(SCc3ccccc3F)sc2c1 | -2 | 12
COc1ccc(N2C(N)=C(C#N)C(c3ccc(F)cc3)C3=C2CC(C)(C)CC3=O)cc1 (centres undefined) | 0 | 13
COC(=O)c1ccc(Oc2c(C)oc3c(CN(C)Cc4ccccc4)c(O)ccc3c2=O)cc1 | -10 | -5
CCOc1ccc(-c2nc3s/c(=C\c4cc(Br)ccc4OC)c(=O)n3n2)cc1 | 55* | -8
O=S(=O)(NCC1(O)CCOCC1)c1c(F)cccc1F | -5 | -15
COc1ccc(Nc2nc(NN)nc(OCC(F)(F)F)n2)cc1 | . | 92*
COc1cc(C(CCN2CCOCC2)c2c(OC)cc(OC)c3c2OC(=O)CC3c2ccc(N(C)C)cc2)cc(OC)c1OC (centres undefined) | -6 | 74*
O=C(Nc1ccc(Nc2ccc(-n3cccn3)nn2)cc1)c1ncccn1 | -1 | 91*
Cc1cccc(N2CCN(C(=O)c3noc4c3CCCC4)CC2)c1C | -3 | -24
Cc1c(C(=O)Nc2ccccn2)sc2nc(-c3ccccc3)cn12 | -24 | 8
Cc1ccc(C(=O)N2CCC(n3c(-c4ccco4)nc4cccnc43)C2)cc1 (centres undefined) | -2 | 14
O=[N+]([O-])c1ccc(C=NC2=NN(c3ccccc3)CC2)cc1 | 3 | 59*
CCc1ccc(S(=O)(=O)N2CCc3c(c(-c4nc(-c5ccccc5)no4)nn3C)C2)cc1 | -4 | -8
CN1CCN(CCNC(=O)CC2CCN(C(=O)c3ccccc3Cl)CC2)CC1 | -4 | -6
COc1ccc(/C=C2\SC(N3CCC(C)CC3)=NC2=O)cc1 | 0 | 13
Cc1nc(N)sc1-c1csc(Nc2ccc([N+](=O)[O-])cc2)n1 | -5 | 99*
SMILES | Pf apPOL block | mHTT-CaM PPI inh
O=C(NC(Nc1cccc([N+](=O)[O-])c1)C(Cl)(Cl)Cl)c1ccccc1[N+](=O)[O-] (centres undefined) | -3 | 14
O=C(Cc1ccc(NS(=O)(=O)c2ccc3c(c2)CCCC3)cc1)NC1CC1 | -4 | -2
O=C(CSc1nnc(-c2cccnc2)n1-c1ccccc1)Nc1ccc(Cl)c(Cl)c1 | 0 | 5
Cc1ccccc1N1CCN(CCOc2cccc(Cl)c2)CC1 | -5 | 93*
Cc1cccc(Oc2ccc(NC(=O)c3ccc([N+](=O)[O-])cc3)cc2)c1C | -7 | 14
O=C(CC1CCCN(C(=O)Nc2cccc(F)c2)C1)N1CCN(c2ccccc2F)CC1 (centres undefined) | -3 | 12
CCN1c2cc(C)ccc2-n2cccc2C12CCN(C(=O)NCc1ccco1)CC2 | -4 | 84*
c1ccc(CNc2nc(-c3ccccc3)[n+](-c3ccccc3)s2)cc1 | -6 | 84*
O=C(CSc1cccs1)Nc1nccs1 | . | -1
Cc1cccc(C(=O)Nc2c3c(nn2C(C)(C)C)CS(=O)(=O)C3)c1 | -1 | 1
COc1ccc(C=C2SC(=S)N(CCC(=O)O)C2=O)c(OC)c1 | -6 | 8
O=C(O)CCCCNS(=O)(=O)c1ccccc1C(F)(F)F | -4 | -6
Cc1ccc(SC[C@H](CC(C)C)N2CCN(CCc3ccccc3)CCC2=O)cc1 | -6 | 80*
CCc1cccc(Nc2cc(-n3nc(C)cc3C)ncn2)c1 | -5 | 37
CC(C)C[C@@H](CO)N(Cc1ccccc1)S(=O)(=O)N(Cc1ccccc1)[C@H](CO)CC(C)C | -2 | 93*
Cc1ccc(NC(=O)N2CC(C)Oc3ccccc32)cc1C (centres undefined) | -4 | -3
COc1ccccc1C(NC(C)=O)c1cc(Cl)c2cccnc2c1O (centres undefined) | 7 | 71*
COc1ccccc1N1CCN(C(=O)c2ccc(Cl)cc2[N+](=O)[O-])CC1 | 7 | 7
CCCCC(=O)NC(/C=C/c1ccccc1)c1cc([N+](=O)[O-])c2cccnc2c1O (centres undefined) | -3 | 14
COC(=O)C=Cc1cn(C2OCC(CO)C2O)c(=O)[nH]c1=O (centres undefined) | -6 | .
COc1cccc(Nc2ncc3c(n2)CCN(Cc2cc(OC)ccc2OC)C3)c1 | -6 | 35
O=c1oc2ccc(Br)cc2cc1-c1nc(-c2ccc([N+](=O)[O-])cc2)cs1 | -5 | -6
CCc1ccc(C2CC(c3cc(OC)ccc3OC)n3ncnc3N2)cc1 (centres undefined) | -7 | 51*
Cc1cccc(N2CCN(C(=O)c3cn4c(n3)COCC4)CC2)c1C | 0 | 5
CCn1cc(CN2CCC(C(=O)NCc3ccccc3)CC2)c2ccccc21 | -2 | 5
SMILES | Pf apPOL block | mHTT-CaM PPI inh
O=C(c1cccc(Cl)c1)N1CCN(c2ccccc2)CC1 | -6 | 0
Cc1cc(/C=C2\SC(=O)N(C(C)C)C2=O)c(C)n1-c1ccncc1 | -4 | 37
COc1ccc(C=O)cc1OCc1ccccc1[N+](=O)[O-] | 94* | 1
O=C(Nc1ccc([N+](=O)[O-])cc1)c1ncn[nH]1 | -3 | 88*
O=C(Nc1cccc(-c2nc3ccccc3o2)c1)c1cccnc1Cl | 74* | 0
CCOc1ccc2c(c1)-c1c(sn(-c3ccc(OC)cc3)c1=S)C(C)(C)N2 | . | 94*
COc1cccc(C2=NC3(CCNCC3)NC(c3cc(Br)ccc3O)C2)c1 (centres undefined) | -7 | 14
COc1cccc(N2CC(C(=O)O)CC2=O)c1 (centres undefined) | -1 | -4
COc1cccc(N2C(=O)NC3CC2(C)Oc2ccccc23)c1 (centres undefined) | -4 | 88*
COc1ccc(N2C(=O)C(O)=C(C(C)=O)C2c2ccc(F)cc2)cc1 (centres undefined) | -4 | 9
CCN(CC)CCCNC(=O)C1CCCN(c2ncc(-c3cccc(F)c3)cn2)C1 (centres undefined) | 5 | 4
COc1ccc(C2=NN(C(=O)CCCC(=O)O)C(c3ccccc3OC)C2)cc1OC (centres undefined) | -12 | 7
